Results published in PubChem BioAssay AID1159580 (chemical genetic matrix, 2015).
In all, about 5,500 compounds went through this assay and about 2,000 (36%) were called active. About 18% were inconclusive and are not listed. Cut-off read from the data, not from the text of the source: active = normalized growth mostly below about 0.91 (no sharp cut-off); inconclusive = no clear call, values can overlap the other calls; inactive = mostly above about 0.92. The list shows a part of the results.

Assay: chemical genetic growth profiling, strain panel (AID 1159580);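 note: tested at 20 µM; growth read once vehicle control cultures reached saturation at 30 °C; 1 = growth at the plate median or of vehicle wells; lower values mean less growth of the strain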
Conditions: S. cerevisiae deletion strains, growth OD

Measured: normalized growth

COc1cc(C(O)CN)ccc1O (stereo unspecified)
inactive: locus YAL040C, strain CLN3, stronger effect = lower value 1.01 | locus YCL061C, strain MRC1 (second series), stronger effect = lower value 1.01 | locus YDR363W, strain ESC2, stronger effect = lower value 1.02 | locus YER002W, strain NOP16, stronger effect = lower value 1.04 | locus YGR229C, strain SMI1, stronger effect = lower value 1.01 | locus YMR263W, strain SAP30, stronger effect = lower value 1.01 | locus YNL175C, strain NOP13, stronger effect = lower value 1.02 | locus YNL197C, strain WHI3, stronger effect = lower value 1.01 | locus YNL224C, strain SQS1, stronger effect = lower value 1 | locus YOR083W, strain WHI5 (second series), stronger effect = lower value 1.01 | locus YPL241C, strain CIN2, stronger effect = lower value 1
